The record followed here is PubChem BioAssay.

One assay deals with Albumin (Bos taurus) (UniProt P02769). The assay can be described thus: compounds binding labelled BSA control protein – biochemical, small-molecule microarray, Alexa647 label, 635/667 nm fluorescence, artefact control for SMM control protein annotation, profiling panel (AID 1118).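 Note: score merges 667 nm emission intensity and signal-to-noise per printed compound spot.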 The conditions noted are these: BSA-A647 binding, fluorescence 635 nm, higher = more signal.
Sequence of Albumin (Bos taurus) (P02769 whole entry, looked up): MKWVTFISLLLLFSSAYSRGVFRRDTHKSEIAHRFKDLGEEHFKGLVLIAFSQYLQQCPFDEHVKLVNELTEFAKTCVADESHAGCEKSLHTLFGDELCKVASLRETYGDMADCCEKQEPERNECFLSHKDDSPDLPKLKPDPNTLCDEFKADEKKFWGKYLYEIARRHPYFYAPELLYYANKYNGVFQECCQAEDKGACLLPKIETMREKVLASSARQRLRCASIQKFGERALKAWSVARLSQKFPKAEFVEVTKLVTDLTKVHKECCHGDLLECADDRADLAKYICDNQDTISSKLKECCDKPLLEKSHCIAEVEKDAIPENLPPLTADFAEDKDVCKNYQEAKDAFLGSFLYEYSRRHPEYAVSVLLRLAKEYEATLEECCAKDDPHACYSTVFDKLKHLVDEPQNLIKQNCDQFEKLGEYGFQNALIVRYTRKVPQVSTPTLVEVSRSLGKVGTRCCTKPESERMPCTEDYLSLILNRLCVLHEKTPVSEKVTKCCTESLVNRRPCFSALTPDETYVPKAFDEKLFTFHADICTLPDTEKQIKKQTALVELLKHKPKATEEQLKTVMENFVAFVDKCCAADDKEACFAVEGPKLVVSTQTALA
Assay [1] is described as follows: probe aXIP binding to arrayed compounds – biochemical, NeuroSMM set, 635/667 nm fluorescence, primary screen (AID 1119).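 Note: probe is the protein aXip251-270 applied at 1 µg/mL to compound-printed slides; binding of probe to printed compounds measured as 667 nm fluorescence plus signal to noise.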 Conditions: small-molecule microarray, higher = more signal, called active from +8 up or from −8 down.
Assay [2] in a line: probe aNOTCH3 binding on compound microarray – biochemical, small-molecule microarray, 635/667 nm fluorescence, primary screen (AID 1120).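 Note: probe is a biotin-tagged antibody raised against NOTCH3 rather than NOTCH3 protein; score merges spot fluorescence near 667 nm with spot signal to noise.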 Conditions: higher = more signal.
The nature of assay [3]: probe aNOTCH2 binding on compound microarray – biochemical, small-molecule microarray, 635/667 nm fluorescence, primary screen (AID 1121).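 Note: score merges feature fluorescence read at 667 nm with its signal to noise.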 The conditions noted are these: higher = more signal.
Assay [4] concerns the target Carbonic anhydrase 2 (Homo sapiens) (UniProt P00918). The assay can be described thus: compounds binding carbonic anhydrase 2 – biochemical, small-molecule microarray, Alexa647-labelled CAII, profiling panel (AID 1122). The conditions noted are these: CAII-A647 binding fluorescence, higher = more signal.
Assay [5] in a line: COS7 lysate on small-molecule microarray, probe aHis, 635 nm (AID 1123).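 Note: z-score combines 667nm fluorescence intensity with signal-to-noise per printed compound spot.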 Conditions: COS7 cell lysate, fluorescence, higher = more signal.
The nature of assay [6]: probe aLAP1 signal on lysate-treated microarray – cell lysate, small-molecule microarray, COS7 lysate, primary screen (AID 1124).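 Note: lysate comes from COS7 cells expressing LAP1 and is applied at 0.3 µg/mL; score merges spot fluorescence near 667 nm with signal-to-noise over triplicate slides.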 Conditions: probe aLAP1, fluorescence, higher = more signal.
The next assay concerns Sam68 (KHDRBS1). As to the kind of experiment: compounds binding KHDRBS1 protein – biochemical, small-molecule microarray, 635 nm fluorescence, primary screen (AID 1125).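 Note: score merges 667 nm channel intensity with signal to noise over triplicate slides.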 Conditions: higher = more signal.
The test system of assay [7] is Chordin-like protein 2 (CHRDL2). The assay can be described thus: compounds binding chordin-like 2 – biochemical, small-molecule microarray, 635 nm fluorescence, primary screen (AID 1126).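 Note: printed compound slides probed with Chrdl2 protein at 4 µg/mL for 1 h at 4 C; score merges 667 nm emission intensity with signal to noise over three replicate slides.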 Conditions: fluorescence 635 nm, higher = more signal.
Assay [8] addresses Concanavalin-A (Canavalia ensiformis) (UniProt P02866). As to the kind of experiment: compounds binding concanavalin A lectin – biochemical, small-molecule microarray, Alexa647 label, 635 nm, artefact control for SMM control protein annotation, primary screen (AID 1127).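 Note: z combines 667 nm emission intensity with signal-to-noise across three replicate slides.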 Conditions: ConA-A647 binding fluorescence, higher = more signal.
Assay [9] in a line: compounds binding Alexa647 anti-His antibody – biochemical, small-molecule microarray, 635 nm fluorescence, artefact control for SMM control protein annotation, primary screen (AID 1128).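 Note: score merges feature fluorescence with signal-to-noise for each printed compound spot.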 Conditions: higher = more signal.
Assay [10] concerns Human papillomavirus type 1a E7 protein (residues 1-88). The assay can be described thus: HPV1a E7 small-molecule binders, primary screen, biochemical, small-molecule microarray, residues 1-88, 635 nm (AID 1129). Conditions: small-molecule microarray binding, fluorescence 635 nm; higher = more signal.
Assay [11] deals with Focal adhesion kinase 1 (Homo sapiens) (UniProt Q05397). As to the kind of experiment: PTK2 protein binding on printed compound slides – biochemical, small-molecule microarray, 635/667 nm fluorescence, BSA, DTT, primary screen (AID 1130).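 Note: composite of spot emission at 667 nm and signal to noise over triplicate slides.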 The conditions noted are these: 635 nm fluorescence, higher = more signal.
Sequence of Focal adhesion kinase 1 (Homo sapiens) (Q05397 whole entry, looked up): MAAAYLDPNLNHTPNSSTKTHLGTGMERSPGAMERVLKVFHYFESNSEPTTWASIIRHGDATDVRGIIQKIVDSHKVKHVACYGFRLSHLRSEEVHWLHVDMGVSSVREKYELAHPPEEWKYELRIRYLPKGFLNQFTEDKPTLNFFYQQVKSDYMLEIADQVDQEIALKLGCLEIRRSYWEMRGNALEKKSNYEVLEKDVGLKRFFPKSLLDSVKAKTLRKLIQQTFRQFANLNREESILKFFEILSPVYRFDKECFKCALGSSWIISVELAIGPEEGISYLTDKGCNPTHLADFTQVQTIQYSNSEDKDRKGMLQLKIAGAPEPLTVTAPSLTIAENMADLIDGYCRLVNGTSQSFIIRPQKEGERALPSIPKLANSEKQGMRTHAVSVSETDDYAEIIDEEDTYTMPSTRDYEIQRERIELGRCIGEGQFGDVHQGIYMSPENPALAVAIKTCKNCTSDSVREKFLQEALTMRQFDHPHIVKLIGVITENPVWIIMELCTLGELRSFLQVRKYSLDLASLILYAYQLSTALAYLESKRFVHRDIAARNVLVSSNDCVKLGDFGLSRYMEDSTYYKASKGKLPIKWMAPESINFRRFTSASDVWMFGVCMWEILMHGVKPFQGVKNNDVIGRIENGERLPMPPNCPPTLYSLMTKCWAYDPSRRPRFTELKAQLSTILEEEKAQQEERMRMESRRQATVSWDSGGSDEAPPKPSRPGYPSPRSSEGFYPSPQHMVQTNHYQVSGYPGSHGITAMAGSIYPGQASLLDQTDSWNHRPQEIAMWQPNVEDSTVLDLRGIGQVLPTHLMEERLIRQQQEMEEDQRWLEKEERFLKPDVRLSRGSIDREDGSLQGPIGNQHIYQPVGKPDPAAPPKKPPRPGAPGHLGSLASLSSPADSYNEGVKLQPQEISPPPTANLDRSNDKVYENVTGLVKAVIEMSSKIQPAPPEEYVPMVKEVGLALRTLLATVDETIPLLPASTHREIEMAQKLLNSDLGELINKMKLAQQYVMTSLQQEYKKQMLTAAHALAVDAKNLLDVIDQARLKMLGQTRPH
The test system of assay [12] is Fibrinogen (Alexa647-labelled). As to the kind of experiment: Alexa647-fibrinogen binding to printed small molecules – biochemical, small-molecule microarray, 635/667 nm fluorescence, artefact control for SMM control-protein annotation, profiling panel (AID 1131).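 Note: z-score merges 667 nm fluorescence with per-spot signal-to-noise over triplicate slides.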 The conditions noted are these: fibrinogen-A647 binding fluorescence, higher = more signal.
The target of assay [13] is Follistatin (Homo sapiens) (UniProt P19883). The assay can be described thus: FST protein binding to printed compounds – biochemical, small-molecule microarray, 635/667 nm fluorescence, primary screen (AID 1132). Conditions: 635 nm fluorescence, higher = more signal.
Sequence of Follistatin (Homo sapiens) (P19883 whole entry, looked up): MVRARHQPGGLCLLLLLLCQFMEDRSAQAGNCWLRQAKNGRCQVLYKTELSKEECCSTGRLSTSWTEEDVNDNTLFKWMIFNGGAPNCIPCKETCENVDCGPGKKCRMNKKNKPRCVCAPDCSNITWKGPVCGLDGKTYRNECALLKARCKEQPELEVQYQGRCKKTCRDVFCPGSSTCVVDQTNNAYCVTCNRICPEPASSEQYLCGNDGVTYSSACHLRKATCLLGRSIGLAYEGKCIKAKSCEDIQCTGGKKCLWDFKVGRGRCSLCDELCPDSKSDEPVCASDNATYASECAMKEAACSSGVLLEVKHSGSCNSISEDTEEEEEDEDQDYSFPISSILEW
Assay [14] addresses Fibroblast growth factor 2 (Homo sapiens) (UniProt P09038). As to the kind of experiment: basic fibroblast growth factor binding to printed compounds – biochemical, small-molecule microarray, 635/667 nm fluorescence, primary screen (AID 1133). The conditions noted are these: FGF2, fluorescence 635/667, higher = more signal.
Assay [15] is described as follows: JC-1 mitochondrial potential readout, lung cancer cells – cell-based, A549, JC-1 fluorescence, basal, 24 h, 100 nL, profiling panel (AID 1138).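 Note: A549 lung adenocarcinoma cells under basal conditions with no added stimulus; test concentration not given here.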 Conditions: higher = more signal.
In another assay the test system is Lefty1. The assay can be described thus: Lefty1 protein binding to printed compounds – biochemical, small-molecule microarray, 635/667 nm fluorescence, primary screen (AID 1139). The conditions noted are these: fluorescence 635/667, higher = more signal.
Assay [16] relates to wheat germ agglutinin (Triticum aestivum), Alexa647-labelled. The assay can be described thus: Alexa647-WGA lectin binding to printed small molecules – biochemical, small-molecule microarray, 635/667 nm fluorescence, artefact control for SMM control-protein annotation, profiling panel (AID 1140).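 Note: score merges 667 nm feature emission with signal to noise over triplicate slides.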 Conditions: WGA-A647 binding, 635 nm fluorescence, higher = more signal.
In assay [17] the target is Luciferin 4-monooxygenase (Photinus pyralis) (UniProt P08659). The assay can be described thus: inhibition of purified Photinus pyralis luciferase – biochemical, luminescence, purified enzyme, 2006 set, primary screen (AID 1141).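 Note: cell-free assay with purified firefly luciferase at 100 ng per well in PBS; test concentration not given here.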 Conditions: purified firefly luciferase, SteadyGlo luminescence, 30 min; higher = more signal, called active from +8 up or from −8 down.
Sequence of Luciferin 4-monooxygenase (Photinus pyralis) (P08659 whole entry, looked up): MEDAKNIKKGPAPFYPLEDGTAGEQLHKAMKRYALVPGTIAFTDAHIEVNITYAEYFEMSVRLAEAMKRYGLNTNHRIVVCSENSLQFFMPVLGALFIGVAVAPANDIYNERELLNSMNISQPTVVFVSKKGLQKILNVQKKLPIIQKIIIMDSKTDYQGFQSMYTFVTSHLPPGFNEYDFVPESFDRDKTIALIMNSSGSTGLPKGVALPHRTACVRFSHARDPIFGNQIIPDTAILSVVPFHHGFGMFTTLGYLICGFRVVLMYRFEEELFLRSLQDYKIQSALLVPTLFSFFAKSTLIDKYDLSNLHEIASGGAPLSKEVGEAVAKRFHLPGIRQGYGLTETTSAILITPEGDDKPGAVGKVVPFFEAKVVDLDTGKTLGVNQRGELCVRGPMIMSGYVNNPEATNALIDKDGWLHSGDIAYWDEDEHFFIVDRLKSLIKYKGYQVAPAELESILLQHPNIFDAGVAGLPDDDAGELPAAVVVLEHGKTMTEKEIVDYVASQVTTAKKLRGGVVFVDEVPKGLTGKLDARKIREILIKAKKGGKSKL

Structures are written as SMILES. Active and inactive are the calls of the source.

Sequence of Fibroblast growth factor 2 (Homo sapiens) (P09038 whole entry, looked up): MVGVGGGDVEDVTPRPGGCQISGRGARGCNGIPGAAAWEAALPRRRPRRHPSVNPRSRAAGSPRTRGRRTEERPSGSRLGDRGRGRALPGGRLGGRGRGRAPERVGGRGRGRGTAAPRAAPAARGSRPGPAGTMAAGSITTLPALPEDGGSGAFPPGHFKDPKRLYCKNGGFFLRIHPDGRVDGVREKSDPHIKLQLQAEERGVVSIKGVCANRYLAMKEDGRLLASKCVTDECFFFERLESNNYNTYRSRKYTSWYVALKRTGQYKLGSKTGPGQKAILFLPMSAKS
Sequence of Concanavalin-A (Canavalia ensiformis) (P02866 whole entry, looked up): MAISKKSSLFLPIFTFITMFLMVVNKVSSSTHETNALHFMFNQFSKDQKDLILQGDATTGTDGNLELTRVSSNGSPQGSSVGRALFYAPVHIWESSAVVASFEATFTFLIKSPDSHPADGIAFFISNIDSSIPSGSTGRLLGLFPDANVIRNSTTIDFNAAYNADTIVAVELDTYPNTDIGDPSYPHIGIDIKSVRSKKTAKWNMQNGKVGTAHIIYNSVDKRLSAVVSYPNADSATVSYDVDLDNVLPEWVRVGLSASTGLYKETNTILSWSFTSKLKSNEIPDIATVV

Consider `C=CCNC(=O)[C@H]1[C@@H]2C(=O)O[C@@H](c3ccccc3)[C@@H](c3ccccc3)N2[C@@H](c2ccc(OCCO)cc2)[C@]12C(=O)Nc1ccc(C#Cc3ccc(OC)cc3)cc12`, for which the composite z-score was 0.404 with Albumin (Bos taurus); 0.146 in assay [2]; 0.0805 in assay [3]; 0.386 in [4]; 2.34 in assay [5]; 0.315 in assay [6]. The composite z-score was determined as 1.3 with Sam68 (KHDRBS1); 0.581 in assay [7]; 1.18 in assay [8]; 1.38 in assay [9]; 1.23 in assay [10]; 0.905 in assay [11]. Further, the composite z-score in assay [12] amounted to 0.965; in [13] it was 1.37; in assay [14], 0.977; with Lefty1, 0.811; in assay [16], 1.14. Also, the composite Z-score in assay [1] was 0.637 (inactive). Moreover, the z-score was -1.7 in assay [15] and 0.152 (inactive) in [17].

Turning to `C=C(COC)/C(=C/C[C@@H](OC(=O)c1ccncc1)c1ccccc1OCCO)c1cnc2ccccc2c1`, the composite z-score in the assay with Albumin (Bos taurus) is 0.57; in assay [2] it was 0.265; in [3], -0.0762; in assay [4] it was 0.962; in assay [5] it was 0.562; in [6], 0.475. Further, the composite z-score was found to be 1.3 in the assay on Sam68 (KHDRBS1); 1.38 in assay [7]; 1.22 in [8]; 1.27 in assay [9]; 1.17 in assay [10]; 0.276 in assay [11]. The composite z-score in assay [12] amounted to 0.848; in assay [13] it was 1.47; in assay [14] it was 1.6; in the assay on Lefty1, 1.56; in [16] it was 1.39. Besides, the composite Z-score in [1] is 0.341 (inactive). Also, the z-score in [15] is 1.5; in assay [17], -1.17 (inactive).

Consider `COc1ccc([Si](C)(C)[C@@H]2[C@@H](CC(=O)N3Cc4ccccc4C[C@H]3CO)O[C@]3(C(=O)N(Cc4ccc(I)cc4)c4ccccc43)[C@H]2C)cc1`, for which the composite z-score was -0.145 with Albumin (Bos taurus); 0.0676 in assay [2]; -0.133 in [3]; 0.284 in assay [4]; 0.583 in [5]; -0.098 in assay [6]. Besides, the composite z-score in the assay with Sam68 (KHDRBS1) was found to be 1; in assay [7] it was 1.35; in [8], 0.957; in assay [9], 0.521; in assay [10], 0.963; in assay [11], 0.0916. Besides, the composite z-score in assay [12] was 0.838; in assay [13], 1.59; in [14], 1.65; in the assay with Lefty1, 1.58; in assay [16], 0.373. For the same compound, the composite Z-score in assay [1] was 0.26 (inactive). The z-score is -0.26 in [15] and 0.798 (inactive) in assay [17].

As for `CC(C)c1ccc(NN2C(C(O)c3ccccc3)C=CC3C(=O)N(c4ccccc4)C(=O)C32)cc1` (stereo not given), the composite z-score with Albumin (Bos taurus) is 0.834; in assay [2], 0.216; in assay [3] it was -0.0194; in assay [4] it was 0.574; in [5], 1.79; in assay [6] it was -0.191. Also, the composite z-score in the assay with Sam68 (KHDRBS1) is 1.32; in [7], -0.747; in assay [8], 1.12; in assay [9], 0.593; in assay [10], 1.19; in [11] it was 0.684. The composite z-score in assay [12] is 1.02; in assay [13] it was 0.075; in assay [14] it was -0.522; in the assay on Lefty1 it was -0.56; in assay [16], 1.13. For the same compound, the composite Z-score in assay [1] is -0.175 (inactive). The z-score in [15] is 0.266; in [17], -2.04 (inactive).

For `COC(=O)c1ccc(OC)c(/C=C\CC(OC(=O)c2ccncc2)c2ccccc2)c1` (stereo not given), the composite z-score was -0.311 with Albumin (Bos taurus); -0.0077 in [2]; -0.168 in assay [3]; 0.387 in [4]; 0.0584 in assay [5]; -0.304 in assay [6]. For the same compound, the composite z-score in the assay with Sam68 (KHDRBS1) was -0.0077; in assay [7] it was 1.37; in assay [8] it was 0.535; in [9] it was 0.429; in assay [10] it was -0.0099; in [11] it was -0.111. For the same compound, the composite z-score in assay [12] was -0.237; in assay [13], 1.1; in assay [14] it was 1.22; with Lefty1, 0.904; in assay [16] it was 0.947. The composite Z-score in assay [1] is 0.63 (inactive). In addition, the z-score in [15] is 1.64; in assay [17], -1.89 (inactive).

`O=C(CS)NCCCCCCNC(=O)[C@H]1C[C@H]2C(=O)NCC(=O)N2[C@H]1c1cccc(OCCO)c1`: the composite z-score in the assay with Albumin (Bos taurus) is -0.509; in assay [2], 0.191; in assay [3] it was -0.0995; in assay [4] it was 0.458; in [5], 1.37; in assay [6] it was 0.122. The composite z-score was 0.221 with Sam68 (KHDRBS1); 0.283 in [7]; 0.966 in assay [8]; 1.64 in [9]; 0.245 in assay [10]; 0.128 in assay [11]. Also, the composite z-score is 0.65 in [12]; 1.35 in assay [13]; 1.56 in [14]; 0.47 in the assay on Lefty1; -0.152 in [16]. Besides, the composite Z-score in [1] is 0.54 (inactive). For the same compound, the z-score was -0.698 in assay [15] and 0.057 (inactive) in assay [17].
